From PubChem BioAssay (Tox21)
Several values for one entry are separate records, joined by “and”; a condition that tells them apart may be missing. Equal entries are not always repeated. Inconclusive results are not listed. Entries that show only a call come without a potency. Some structures have more than one record in an assay (separate samples or runs), and their calls can disagree. Activity calls are given as the source filed them. Unless noted, the call rests on the fitted dose curve.

Key:
[1] = Nuclear factor erythroid 2-related factor 2/antioxidant responsive element (Nrf2/ARE) small molecule agonists: qHTS cell viability counter screen in human keratinocytes (AID 1919968; active means well fitted curve in the direction sought with a large enough effect in the repeat runs; an effect the other way counts as inactive or inconclusive; further: nearly all actives have a fitted effect of over 55% in size)
Summary of the method: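 HaCaT ARE reporter line, 1,500 cells/well; 5 h settle, 37 C/5% CO2; cpd in DMSO pinned; 23 h exposure; CellTiter-Fluor, 1 h; fluorescence.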

[2] = Nuclear factor erythroid 2-related factor 2/antioxidant responsive element (Nrf2/ARE) small molecule agonists: luciferase reporter gene qHTS assay in human keratinocytes (AID 1919969); further: nearly all actives have a fitted effect of over 35% in size; further: potency means the concentration at half of the fitted maximal effect
[3] = target: Gonadotropin-releasing hormone receptor (Homo sapiens) (UniProt P30968); assay: Human gonadotropin-releasing hormone receptor (GnRHR) small molecule agonists, calcium flux assay in GnRHR-HEK293 cells (AID 1920063); further: nearly all actives have a fitted effect of over 35% in size
Sequence of Gonadotropin-releasing hormone receptor (Homo sapiens) (P30968 whole entry, looked up): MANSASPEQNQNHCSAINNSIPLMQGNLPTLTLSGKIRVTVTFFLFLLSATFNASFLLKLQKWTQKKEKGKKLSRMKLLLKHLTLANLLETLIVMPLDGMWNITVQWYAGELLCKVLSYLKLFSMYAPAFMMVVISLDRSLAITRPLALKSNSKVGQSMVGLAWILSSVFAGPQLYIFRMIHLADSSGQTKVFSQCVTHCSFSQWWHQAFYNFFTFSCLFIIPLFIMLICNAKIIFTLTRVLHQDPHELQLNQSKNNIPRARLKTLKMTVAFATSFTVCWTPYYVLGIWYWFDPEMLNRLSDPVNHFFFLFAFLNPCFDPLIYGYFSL
Summary of the method: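 GnRHR-HEK293, 1500 cells/well, 18 h 37 C/5% CO2; Ca dye 1 h 37 C; cpd pinned (DMSO), agonist mode; kinetic FL 480/540, 3 min, 1 s reads; 15 conc, n=3.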

[4] = target: KiSS-1 receptor (Homo sapiens) (UniProt Q969F8); assay: Human kisspeptin (KISS1R) small molecule agonists, calcium flux assay in KISS1R-HEK293 cells (AID 1920064; active means well fitted curve in the direction sought with a large enough effect in the repeat runs; an effect the other way counts as inactive or inconclusive)
Sequence of KiSS-1 receptor (Homo sapiens) (Q969F8 whole entry, looked up): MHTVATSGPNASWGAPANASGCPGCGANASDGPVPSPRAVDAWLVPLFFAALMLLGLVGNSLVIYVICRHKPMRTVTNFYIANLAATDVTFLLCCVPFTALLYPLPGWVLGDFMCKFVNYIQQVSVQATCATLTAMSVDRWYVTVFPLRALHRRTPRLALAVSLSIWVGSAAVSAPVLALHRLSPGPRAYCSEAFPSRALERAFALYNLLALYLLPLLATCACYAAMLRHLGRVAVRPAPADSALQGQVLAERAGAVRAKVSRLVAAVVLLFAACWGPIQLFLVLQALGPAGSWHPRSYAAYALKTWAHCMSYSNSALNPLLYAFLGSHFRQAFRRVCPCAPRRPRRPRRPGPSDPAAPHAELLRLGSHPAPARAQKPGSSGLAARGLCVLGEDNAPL
Summary of the method: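 Stable human KISS1R HEK293 line; 18 h plating, 37 C/5% CO2; calcium dye 1 h 37 C; compound pin transfer; kinetic fluorescence Ex/Em 480/540, 3 min.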

[5] = G protein-coupled receptor (GPCR) small molecule agonists, calcium flux assay: HEK293 wild type cell line counter screen (AID 1920065)
Summary of the method: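 Kinetic fluorescence at Ex/Em 480/540, recorded every second over 3 min, served as the read-out after compound addition. Each compound was tested at 15 concentrations in triplicate on cells pre-loaded with calcium dye for 1 h.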

[6] = p53 small molecule agonists, cell-based qHTS assay with human liver microsomes (AID 1963577);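 further: p53 response element beta-lactamase reporter cells with liver microsomes plus NADPH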
Summary of the method: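 16 h, 37 C exposure of p53RE-bla cells to compounds with human liver microsomes and NADPH (0.5 mg/mL final each); detection via LiveBLAzer mixture, 2 h dark at room temperature.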

[7] = p53 small molecule agonists, cell-based qHTS assay with rat liver microsomes (AID 1963578)
Summary of the method: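 With rat liver microsomes and NADPH present (0.5 mg/mL final each), p53RE-bla cells are treated with compound for 16 h at 37 C. LiveBLAzer detection mixture is then applied for 2 h at room temperature in the dark.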

[8] = p53 small molecule agonists, cell-based qHTS assay with human liver microsomes: qHTS cell viability counter screen (AID 1963579); further: nearly all actives have a fitted effect of over 45% in size
Summary of the method: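 In this multiplexed counter screen, the reporter plates were subsequently treated with CellTiter-Glo so that cell viability, reflected by luminescence, could be recorded for p53RE-bla cells dosed 16 h with compounds under microsomal activation (HLM and NADPH).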

[9] = p53 small molecule agonists, cell-based qHTS assay with rat liver microsomes: qHTS cell viability counter screen (AID 1963580); further: nearly all actives have a fitted effect of over 45% in size
Summary of the method: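 In HCT-116 cells carrying a p53 response element-bla reporter, compounds were metabolically activated in situ by rat liver microsomes with NADPH over 16 h. Cell ATP content then served as the cytotoxicity measure.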

[10] = p53 small molecule agonists, cell-based qHTS assay: qHTS cell viability counter screen (AID 1963581); further: nearly all actives have a fitted effect of over 45% in size
Summary of the method: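 HCT-116 p53RE-bla cells, 4,000/well, plated 5 h before compound pin transfer; 16 h at 37 C; bla substrate 2 h RT; then CellTiter-Glo, 30 min RT, luminescence.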

[11] = p53 small molecule agonists, cell-based qHTS assay (AID 1963582; active means well fitted activation curve with a large enough effect in the signal ratio in the repeat runs, not every such curve was filed as active; the % refers to the signal ratio)
Summary of the method: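 Reporter line: p53RE-bla. Pre-incubation 5 h, 37 C, 5% CO2; compound (DMSO, pin tool) 16 h, 37 C; B/G FRET substrate 2 h RT; fluorescence intensity read.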

[12] = target: 5-hydroxytryptamine receptor 2A (Homo sapiens) (UniProt P28223); assay: 5-hydroxytryptamine receptor 2A (HTR2A) small molecule antagonists, cell-based qHTS assay (AID 1963586); further: nearly all actives have a fitted effect of over 45% in size
Sequence of 5-hydroxytryptamine receptor 2A (Homo sapiens) (P28223 whole entry, looked up): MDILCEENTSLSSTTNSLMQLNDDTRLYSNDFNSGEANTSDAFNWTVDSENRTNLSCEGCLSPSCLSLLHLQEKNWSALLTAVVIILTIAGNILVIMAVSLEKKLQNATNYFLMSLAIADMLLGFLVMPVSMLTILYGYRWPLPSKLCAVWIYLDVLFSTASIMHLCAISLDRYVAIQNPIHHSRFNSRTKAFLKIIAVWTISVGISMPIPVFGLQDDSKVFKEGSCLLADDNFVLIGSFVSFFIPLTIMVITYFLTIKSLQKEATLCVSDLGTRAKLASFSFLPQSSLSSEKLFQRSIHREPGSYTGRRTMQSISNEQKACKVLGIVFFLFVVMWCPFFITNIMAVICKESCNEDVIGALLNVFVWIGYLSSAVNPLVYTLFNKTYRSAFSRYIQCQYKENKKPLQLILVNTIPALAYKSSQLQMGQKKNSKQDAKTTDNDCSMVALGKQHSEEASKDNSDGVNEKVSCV
Summary of the method: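 Antagonist-mode intracellular calcium assay: DOI (4 nM) added after 5 min compound pre-incubation at room temperature to dye-loaded HTR2A-CHO cells. Fluorescence followed for 3 min, sampled every second.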

[13] = target: 5-hydroxytryptamine receptor 2A (Homo sapiens) (UniProt P28223); assay: 5-hydroxytryptamine receptor 2A (HTR2A) small molecule agonists, cell-based qHTS assay (AID 1963587); further: nearly all actives have a fitted effect of over 30% in size
Summary of the method: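 HTR2A-CHO cells, plated 18 h at 37 C/5% CO2, dye-loaded 1 h at 37 C; compounds in DMSO added by pin tool (agonist mode). Intracellular calcium flux read as kinetic fluorescence on FDSS over 2 min at 1 s intervals.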

[14] = target: Muscarinic acetylcholine receptor M1 (Homo sapiens) (UniProt P11229); assay: Cholinergic receptor muscarinic 1 (CHRM1) small molecule antagonists, cell-based qHTS assay (AID 1963588); further: nearly all actives have a fitted effect of over 40% in size
Sequence of Muscarinic acetylcholine receptor M1 (Homo sapiens) (P11229 whole entry, looked up): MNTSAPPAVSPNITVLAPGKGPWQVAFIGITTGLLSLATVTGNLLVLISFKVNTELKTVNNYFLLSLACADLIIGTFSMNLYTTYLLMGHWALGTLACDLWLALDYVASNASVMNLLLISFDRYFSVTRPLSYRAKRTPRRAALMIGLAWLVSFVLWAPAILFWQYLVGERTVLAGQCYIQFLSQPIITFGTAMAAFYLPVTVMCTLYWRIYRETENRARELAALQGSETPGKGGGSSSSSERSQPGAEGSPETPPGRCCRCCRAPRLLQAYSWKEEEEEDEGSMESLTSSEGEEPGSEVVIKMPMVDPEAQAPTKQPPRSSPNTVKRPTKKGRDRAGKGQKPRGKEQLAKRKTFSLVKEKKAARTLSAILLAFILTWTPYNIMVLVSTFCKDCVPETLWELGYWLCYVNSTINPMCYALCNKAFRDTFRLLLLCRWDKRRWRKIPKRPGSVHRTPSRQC
Summary of the method: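 CHRM1-CHO calcium-flux assay, antagonist mode. Cells were seeded 18 h, dye-loaded 1 h at 37 C and given compound for 5 min at RT, then acetylcholine was added at 50nM. FDSS fluorescence was read 3 min; 15 concentrations, three runs.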

[15] = target: Muscarinic acetylcholine receptor M1 (Homo sapiens) (UniProt P11229); assay: Cholinergic receptor muscarinic 1 (CHRM1) small molecule agonists, cell-based qHTS assay (AID 1963589); further: nearly all actives have a fitted effect of over 35% in size; further: potency means the concentration at half of the fitted maximal effect
Summary of the method: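 Human M1 in stable CHO line; 18 h plating, 1 h dye load 37 C; cpd added (agonist mode); Ca2+ fluorescence kinetic read, 1 s intervals; 15 conc, 3 runs.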

[16] = cAMP Responsive Elements (CRE) small molecule agonists, cell-based qHTS assay (AID 1963590)
Summary of the method: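 HEK 293T CRE-bla, 2,000 cells/well, 18 h preincubation 37 C/5% CO2; cpds (DMSO) pinned, 3 h; LiveBLAzer B/G FRET substrate, 2 h RT.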

[17] = cAMP Responsive Elements (CRE) small molecule antagonists, cell-based qHTS assay (AID 1963591; active means well fitted inhibition curve with a large enough effect in the signal ratio in the repeat runs, not every such curve was filed as active; the % refers to the signal ratio)
Summary of the method: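 Beta-lactamase reporter read by FRET substrate (LiveBLAzer B/G) after 2 h at room temperature. CRE-bla HEK293T cells had received compound plus 0.25 uM (final) NKH477 for 3 h at 37 °C.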

[18] = target: Beta-2 adrenergic receptor (Homo sapiens) (UniProt P07550); assay: Adrenergic beta2 receptor (ADRB2) small molecule antagonists, cell-based qHTS assay (AID 1963592); further: series mostly up to about 92 µM; nearly all actives have a fitted effect of over 50% in size
Sequence of Beta-2 adrenergic receptor (Homo sapiens) (P07550 whole entry, looked up): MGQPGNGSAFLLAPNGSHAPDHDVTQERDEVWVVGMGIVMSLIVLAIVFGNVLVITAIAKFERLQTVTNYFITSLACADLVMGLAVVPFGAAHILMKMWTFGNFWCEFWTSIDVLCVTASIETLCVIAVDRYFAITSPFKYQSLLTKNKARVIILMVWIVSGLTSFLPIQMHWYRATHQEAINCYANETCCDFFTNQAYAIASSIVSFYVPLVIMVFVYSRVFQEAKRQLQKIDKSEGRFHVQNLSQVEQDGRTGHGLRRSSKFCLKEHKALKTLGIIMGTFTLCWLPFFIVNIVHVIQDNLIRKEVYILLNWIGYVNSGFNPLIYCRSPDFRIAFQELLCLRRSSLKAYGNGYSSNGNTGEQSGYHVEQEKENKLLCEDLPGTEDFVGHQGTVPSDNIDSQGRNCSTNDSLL
Summary of the method: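 Cells (CHO, stable ADRB2 overexpression) incubated 18-20hr at 37C; compounds added from DMSO; agonist mix (1nM isoproterenol, 100uM IBMX, 25uM Ro-20-1724) added; 0.5hr RT; d2-cAMP and anti-cAMP-cryptate added; 1hr RT; 665/615 nm read.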

[19] = target: D(2) dopamine receptor (Homo sapiens) (UniProt P14416); assay: Dopamine D2 receptor (DRD2) small molecule agonists, cell-based qHTS assay (AID 1963594); further: nearly all actives have a fitted effect of over 35% in size
Sequence of D(2) dopamine receptor (Homo sapiens) (P14416 whole entry, looked up): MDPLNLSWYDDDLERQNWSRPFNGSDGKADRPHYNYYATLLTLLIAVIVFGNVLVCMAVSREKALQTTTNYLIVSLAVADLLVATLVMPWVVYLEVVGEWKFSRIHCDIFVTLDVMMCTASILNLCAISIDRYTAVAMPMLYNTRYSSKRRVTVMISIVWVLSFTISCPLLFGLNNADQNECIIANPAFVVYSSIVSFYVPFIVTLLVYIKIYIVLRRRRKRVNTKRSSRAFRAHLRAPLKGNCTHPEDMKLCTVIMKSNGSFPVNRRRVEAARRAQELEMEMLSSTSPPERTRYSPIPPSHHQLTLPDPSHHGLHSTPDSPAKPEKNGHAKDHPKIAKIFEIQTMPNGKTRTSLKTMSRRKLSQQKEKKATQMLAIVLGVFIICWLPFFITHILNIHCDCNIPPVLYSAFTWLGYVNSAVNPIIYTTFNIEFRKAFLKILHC
Summary of the method: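 HEK293 cells stably expressing DRD2 were cultured 24 h at 37 C, then given Ro20-1724 (0.1 mM final) and compounds for 10 min at room temperature. NKH477 (200nM) was then added for 30 min. cAMP was read by HTRF.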

[20] = target: D(2) dopamine receptor (Homo sapiens) (UniProt P14416); assay: Dopamine D2 receptor (DRD2) small molecule antagonists, cell-based qHTS assay (AID 1963595; active means well fitted inhibition curve with a large enough effect in the signal ratio in the repeat runs, with a control signal flat; the % refers to the signal ratio)
Summary of the method: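 HTRF cAMP read-out at 665 and 620 nm emission (340 nm excitation). Antagonist mode: compounds were tested against 12 nM quinpirole in DRD2-HEK293 cells, with 200 nM NKH477 raising cAMP and 0.1 mM Ro20-1724 blocking its breakdown.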

Row | Structure (SMILES) | Potency [1] | Potency [2] | Potency [3] | Potency [4] | Potency [5] | Potency [6] | Potency [7] | Potency [8] | Potency [9] | Potency [10] | Potency [11] | Potency [12] | Potency [13] | Potency [14] | Potency [15] | Potency [16] | Potency [17] | Potency [18] | Potency [19] | Potency [20]
1 | ClC1=C(Cl)C(Cl)(Cl)C(Cl)=C1Cl | inactive | inactive and 61.1 µM (active) | inactive | inactive | inactive | inactive | inactive | inactive | inactive | inactive | inactive | inactive | inactive | inactive | inactive | inactive | inactive | inactive | inactive | inactive
2 | CCCCC/C(C=O)=C\c1ccccc1 | inactive | inactive | inactive | inactive | inactive | inactive | inactive | inactive | inactive | inactive | inactive | inactive | inactive | inactive | inactive | inactive | inactive | inactive | inactive | inactive
3 | Cc1ccc(C)c(O)c1 | inactive | inactive | inactive | inactive | inactive | inactive | inactive | inactive | inactive | inactive | inactive | inactive | inactive | inactive | inactive | inactive | inactive | inactive | inactive | inactive
4 | C#CCN(C)Cc1ccccc1 | inactive | inactive | inactive | inactive | inactive | inactive | inactive | inactive | inactive | inactive | inactive | inactive | inactive | inactive | inactive | inactive | inactive | inactive | inactive | inactive
5 | CC(=O)OCCOC(C)=O | inactive | inactive | inactive | inactive | inactive | inactive | inactive | inactive | inactive | inactive | inactive | inactive | inactive | inactive | inactive | inactive | inactive | inactive | inactive | inactive
6 | Nc1cc([N+](=O)[O-])ccc1C(=O)O | inactive | inactive | inactive | inactive | inactive | inactive | inactive | inactive | inactive | inactive | inactive | inactive | inactive | inactive | inactive | inactive | inactive | inactive | inactive | inactive
7 | OB(O)O | inactive | inactive | inactive | inactive | inactive | inactive | inactive | inactive | inactive | inactive | inactive | inactive | inactive | inactive | inactive | inactive | inactive | – | inactive | inactive
8 | CCCCC(CC)COC(=O)c1ccc(C(=O)OCC(CC)CCCC)cc1 (centres undefined) | inactive | inactive | inactive | inactive | inactive | inactive | inactive | inactive | inactive | inactive | inactive | inactive | inactive | inactive | inactive | inactive | inactive | – | – | inactive
9 | CCCCC(CC)COC(=O)/C=C/c1ccc(OC)cc1 (centres undefined) | inactive | inactive | inactive | inactive | inactive | inactive | inactive | inactive | inactive | inactive | inactive | inactive | inactive | inactive | inactive | inactive | inactive | – | inactive | inactive
10 | CCCCCCCCCCCCCCCC(=O)OC(C)C | inactive | inactive | inactive | inactive | inactive | inactive | inactive | inactive | inactive | inactive | inactive | inactive | inactive | inactive | inactive | inactive | inactive | inactive | inactive | inactive
11 | O=C(OCC1CCC2OC2C1)C1CCC2OC2C1 (centres undefined) | inactive | inactive | inactive | inactive | inactive | inactive | inactive | inactive | inactive | inactive | inactive | inactive | inactive | inactive | inactive | inactive | inactive | inactive | inactive | inactive
12 | CNC(=S)N(C)C | inactive | inactive | inactive | inactive | inactive | inactive | inactive | inactive | inactive | inactive | inactive | inactive | inactive | inactive | inactive | inactive | inactive | inactive | – | inactive
13 | CN(C)Cc1cc(CN(C)C)c(O)c(CN(C)C)c1 | inactive | inactive | inactive | inactive | inactive | inactive | inactive | inactive | inactive | inactive | inactive | inactive | inactive | inactive | inactive | inactive | inactive | inactive | inactive | inactive
14 | COC(=O)CC(=O)OC | inactive | inactive | inactive | inactive | inactive | inactive | inactive | inactive | inactive | inactive | inactive | inactive | inactive | inactive | 20.3 µM (active) and inactive | inactive | inactive | – | inactive | inactive
15 | CC(O)COCC(C)O (centres undefined) | inactive | inactive | inactive | inactive | inactive | inactive | inactive | inactive | inactive | inactive | inactive | inactive | inactive | inactive | inactive | inactive | inactive | inactive | inactive | inactive
